# Laboratory results: publication PMC10812921, “Transcriptional Coactivator BOB1 (OBF1, OCA-B) Modulates the Specificity of DNA Recognition by the POU-Domain Factors OCT1 and OCT2 in a Monomeric Configuration”
# Tests used:
# [1] = molecular target: POU1 (OCT1 POU domain) (human, UniProt P14859 260-458); experiment: EMSA-SELEX-seq; no BOB1; 20 mM Tris-HCl pH 7.6, 140 mM NaCl, 10% glycerol, 0.5 mM EDTA, 0.05% Triton X-100, 0.1 mg/mL BSA, 0.1 mg/mL poly(dI-dC), 5 mM DTT, room temperature, 20 min; high values mean tight binding; conditions: protein: recombinant; dsDNA, one strand shown
# Sequence of POU1 (OCT1 POU domain) (P14859 260-458): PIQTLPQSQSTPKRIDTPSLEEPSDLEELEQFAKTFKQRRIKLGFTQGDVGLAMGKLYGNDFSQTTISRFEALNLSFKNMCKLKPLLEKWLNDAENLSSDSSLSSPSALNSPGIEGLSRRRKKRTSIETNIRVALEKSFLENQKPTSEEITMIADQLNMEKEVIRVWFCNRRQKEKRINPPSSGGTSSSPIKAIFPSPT
# Summary of the method: (§1)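 After expression in E. coli BL21, tagged POU-domain proteins were purified under denaturing conditions and then renatured. Each binding reaction held 30 ng protein and 300 ng of a PCR-amplified double-stranded random 35-nt library in 20 μL Tris–HCl pH 7.6 binding buffer, with or without 28 ng coactivator protein, for 20 min at RT. Bands holding complexes were cut from native 6% PAGE, eluted and PCR-amplified across four rounds, and the output was Illumina-sequenced. The value given for binding preference is the share, in percent, of sequenced 8-mers fitting a motif pattern.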
# [2] = molecular target: T1, POU2 (OCT2 POU domain) (human, UniProt P09086 175-386); experiment: as above; conditions: protein: recombinant; dsDNA, one strand shown
# T1 sequence: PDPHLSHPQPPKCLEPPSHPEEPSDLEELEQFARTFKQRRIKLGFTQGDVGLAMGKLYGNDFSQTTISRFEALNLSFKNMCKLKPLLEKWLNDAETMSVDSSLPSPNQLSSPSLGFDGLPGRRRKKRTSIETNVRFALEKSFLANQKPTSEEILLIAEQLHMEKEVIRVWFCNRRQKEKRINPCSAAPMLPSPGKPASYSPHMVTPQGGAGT
# Summary of the method: as §1
# [3] = molecular target: POU1 (OCT1 POU domain);BOB1 (OBF1, OCA-B) (human;human, UniProt P14859;Q16633 260-458;1-256, |); experiment: EMSA-SELEX-seq; with BOB1 (ternary complex band); 20 mM Tris-HCl pH 7.6, 140 mM NaCl, 10% glycerol, 0.5 mM EDTA, 0.05% Triton X-100, 0.1 mg/mL BSA, 0.1 mg/mL poly(dI-dC), 5 mM DTT, room temperature, 20 min; high values mean tight binding; conditions: protein: recombinant;recombinant; copies: 1;1; dsDNA, one strand shown
# Summary of the method: as §1
# [4] = molecular target: T2, POU2 (OCT2 POU domain);BOB1 (OBF1, OCA-B) (human;human, UniProt P09086;Q16633 175-386;1-256, |); experiment: as above; conditions: protein: recombinant;recombinant; copies: 1;1; dsDNA, one strand shown
# T2 sequence 1: T1 sequence
# T2 sequence 2: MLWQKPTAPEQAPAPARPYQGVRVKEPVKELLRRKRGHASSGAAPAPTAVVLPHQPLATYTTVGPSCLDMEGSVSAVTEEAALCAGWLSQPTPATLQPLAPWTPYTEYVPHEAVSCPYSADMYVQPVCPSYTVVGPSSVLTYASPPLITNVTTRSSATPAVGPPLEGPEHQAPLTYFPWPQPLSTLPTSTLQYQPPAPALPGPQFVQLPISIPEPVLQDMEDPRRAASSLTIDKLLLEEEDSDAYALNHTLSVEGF
# Summary of the method: as §1
sequence,measurement,setting,value
AGGCCAAC,binding signal,[1],0.0107 % of ANNNNAAN 8-mers
same,binding signal,[2],0.0115 % of ANNNNAAN 8-mers
same,binding signal,[3],0.0113 % of ANNNNAAN 8-mers
same,binding signal,[4],0.0157 % of ANNNNAAN 8-mers
AGCCTAAG,binding signal,[1],0.0183 % of ANNNNAAN 8-mers
same,binding signal,[2],0.0207 % of ANNNNAAN 8-mers
same,binding signal,[3],0.0219 % of ANNNNAAN 8-mers
same,binding signal,[4],0.0149 % of ANNNNAAN 8-mers
AACTAAAG,binding signal,[1],0.024 % of ANNNNAAN 8-mers
same,binding signal,[2],0.0311 % of ANNNNAAN 8-mers
same,binding signal,[3],0.0293 % of ANNNNAAN 8-mers
same,binding signal,[4],0.0355 % of ANNNNAAN 8-mers
ATGGGAAG,binding signal,[1],0.0652 % of ANNNNAAN 8-mers
same,binding signal,[2],0.0696 % of ANNNNAAN 8-mers
same,binding signal,[3],0.0683 % of ANNNNAAN 8-mers
same,binding signal,[4],0.0735 % of ANNNNAAN 8-mers
ACTTAAAA,binding signal,[1],0.0587 % of ANNNNAAN 8-mers
same,binding signal,[2],0.0524 % of ANNNNAAN 8-mers
same,binding signal,[3],0.0464 % of ANNNNAAN 8-mers
same,binding signal,[4],0.052 % of ANNNNAAN 8-mers
AGTGTAAC,binding signal,[1],0.0217 % of ANNNNAAN 8-mers
same,binding signal,[2],0.015 % of ANNNNAAN 8-mers
same,binding signal,[3],0.0234 % of ANNNNAAN 8-mers
same,binding signal,[4],0.0272 % of ANNNNAAN 8-mers
ATGTCAAC,binding signal,[1],0.0214 % of ANNNNAAN 8-mers
same,binding signal,[2],0.023 % of ANNNNAAN 8-mers
same,binding signal,[3],0.0273 % of ANNNNAAN 8-mers
same,binding signal,[4],0.0215 % of ANNNNAAN 8-mers
AGCGCAAG,binding signal,[1],0.013 % of ANNNNAAN 8-mers
same,binding signal,[2],0.0121 % of ANNNNAAN 8-mers
same,binding signal,[3],0.0144 % of ANNNNAAN 8-mers
same,binding signal,[4],0.0165 % of ANNNNAAN 8-mers
ATGTAAAT,binding signal,[1],3.45 % of ANNNNAAN 8-mers
same,binding signal,[2],2.89 % of ANNNNAAN 8-mers
same,binding signal,[3],2.3 % of ANNNNAAN 8-mers
same,binding signal,[4],3.57 % of ANNNNAAN 8-mers
ACGCAAAG,binding signal,[1],0.098 % of ANNNNAAN 8-mers
same,binding signal,[2],0.061 % of ANNNNAAN 8-mers
same,binding signal,[3],0.163 % of ANNNNAAN 8-mers
same,binding signal,[4],0.0809 % of ANNNNAAN 8-mers
AAAATAAG,binding signal,[1],0.13 % of ANNNNAAN 8-mers
same,binding signal,[2],0.125 % of ANNNNAAN 8-mers
same,binding signal,[3],0.148 % of ANNNNAAN 8-mers
same,binding signal,[4],0.114 % of ANNNNAAN 8-mers
